This is a sample that favours compounds with a hit; in the whole collection about 6.5% have one here.
FMDV antiviral: foot and mouth disease virus antiviral activity; FMDV antiviral cell-based qHTS; Potency, µM (doses to about 57.9 µM), for inactives: at the top dose activity change, negative = inhibition, hits mostly inhibitors; 410,000 compounds, 1.2% hits; AID 1159524; calls by dose curve; tested in HEK293T cells; further: read-out not given here; potency means the concentration at half of the fitted maximal effect; nearly all actives have a fitted effect of over 45% in size
Vaccinia mCherry: vaccinia inhibition (mCherry reporter). Vaccinia virus mCherry reporter infection, fluorescence. Potency, µM (top dose mostly 36.5 µM), for the others: at the highest dose activity change, negative = inhibition, actives largely listed as inhibitors. 310,000 compounds, 0.63% hits. AID 720579; calls by dose curve; tested in A549 cells; further: potency means the concentration at half of the fitted maximal effect; nearly all actives have a fitted effect of over 35% in size
Vaccinia Venus: inhibitors of vaccinia virus (Venus reporter); Vaccinia virus Venus reporter expression, fluorescence; Potency, µM (doses to about 36.5 µM), for inactives: top-dose activity change, negative = inhibition, most hits filed as inhibitors; 330,000 compounds, 0.46% hits; AID 720580; calls by dose curve; tested in A549 cells; further: potency means the concentration at half of the fitted maximal effect; nearly all actives have a fitted effect of over 30% in size
HCMV antiviral: human cytomegalovirus inhibition; HFF cells, HCMV-luciferase reporter, 72 h; stronger effect = lower value; activity change, negative = inhibition, % at 57.5 µM; 410,000 compounds, 4.5% hits; AID 1259415; in the data active means activity change below about -60%; inconclusive means no clear call, values can overlap the other calls; inactive means above about -39%
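Two compound doses tested in HFFs infected with HCMV-luciferase, MOI 1 PFU/cell, 72 h at 37C. Lysate luminescence read with OneGlo; data normalized against buffer-only and 10uM Salinomycin inhibitor controls.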
Lassa entry inh: Lassa virus entry inhibition; Lassa virus pseudotype entry inhibition, cell reporter; Potency, µM (highest dose often 37.9 µM), without a hit: at the top dose activity change, negative = inhibition, hits mostly inhibitors; 300,000 compounds, 1.2% hits; AID 540256; calls by dose curve; tested in HEK293 cells; further: potency means the concentration at half of the fitted maximal effect; nearly all actives have a fitted effect of over 50% in size
MARV entry inh: blocks Marburg virus binding to or entry into cells | Marburg virus pseudotyped entry inhibition, cell reporter | Potency, µM (top dose mostly 37.8 µM), for inactives: top-dose activity change, negative = inhibition, usual class: inhibitors | AID 540276 | 300,000 compounds, 1.8% hits; calls by dose curve; tested in HEK293 cells; further: potency means the concentration at half of the fitted maximal effect
An asterisk follows results filed as active; i = inactive; ? = inconclusive; / = not tested or not shown; + = active, no number; [ ] = another dose, or the depositor's remark. On the % scale 0 is the no-effect control and ±100 the full control effect.

SMILES	FMDV antiviral	Vaccinia mCherry	Vaccinia Venus	HCMV antiviral	Lassa entry inh	MARV entry inh
CC1=Nc2ccccc2/C1=C/c1ccc(N(C)C)cc1	/	-23%	-13%	/	/	/
Cc1ccc(-n2c(SCC(=O)N3CC(=O)Nc4ccccc43)nc3ccccc3c2=O)cc1	-29%	-14%	?	-68*	-15%	?
COc1ccc(C(=O)Nc2ccc3nc(SCC(=O)N(C)c4ccccc4)sc3c2)cc1	35µM*	-18%	?	-74*	?	?
COc1cccc(NC(=O)[C@@H]2CC(=O)n3cnnc3S2)c1	/	/	/	/	/	14%
COC(=O)c1c(C(=O)OC)c2c3cc(OC)c(OC)cc3cc([Si](C)(C)C)n2c1C(=O)OC	/	/	/	/	/	24%[14.2 µM]
Cc1cc(C(=O)COC(=O)c2ccccc2Br)c(C)n1CC1CCCO1 (stereo unspecified)	0.4µM*	-23%	4%	/	?	?
CCN(CC(=O)NCc1cccs1)S(=O)(=O)c1ccc(F)cc1	-5%	-1%	-2%	-31	1%	23%
CC1=C/C(=C\C=C(C#N)C#N)N(C)c2ccccc21	-14%	i	119%	-81*	0%[46.1 µM]	6%[46.1 µM]
S=c1[nH]c2cnc(Cl)nc2[nH]1	3%	-14%	-14%	-68*	8%[46.1 µM]	1%[46.1 µM]
CCOC(=O)C1=C(C)OC(N)=C(C#N)C1c1cccs1 (stereo unspecified)	-18%	-9%	-1%	-12	1%	12%[46.1 µM]
C/C(=N\NC(=O)COc1ccc(C)cc1[N+](=O)[O-])c1cccs1	12%	-16%	-4%	21	8%	29%[46.1 µM]
Cc1cn([C@H]2C[C@H](O)[C@@H](CCC(=O)NCc3ccccc3)O2)c(=O)[nH]c1=O	-14%	+	?	-11	/	/
Cc1ccc(C)c(OCC(=O)N/N=C/c2ccc(N3CCOCC3)cc2)c1	?	i	-5%	6	/	/
CCOc1ccc(Cc2onc3c2C(=O)CCC3)cc1OCC	-19%	1%	-7%	-89*	15%	-4%[46.1 µM]
COc1cc(-c2nnc(NC(=O)CS(=O)(=O)c3ccc(C)cc3)o2)cc(OC)c1OC	6%	i	-5%	9	1%	-2%
Cc1ccc(NC(=O)c2ccc(NC(=O)C3CCCC3)cc2)c(C)c1	/	-22%	-10%	/	/	/
Cc1ccc(S(=O)(=O)N(Cc2nc(-c3cccc(C)c3)no2)C2CCCCC2)cc1	26%	-18%	-21%	-14	25%[46.1 µM]	14%[46.1 µM]
CC(C)(C)c1ccc(S(=O)(=O)N[C@H]2CC[C@@H](n3cc(C(=O)N4CCCC4)nn3)CC2)cc1	-20%	-22%	-23%	/	/	/
Cc1ccc(Cl)cc1NS(=O)(=O)c1ccc(N2CCCCS2(=O)=O)cc1	11µM*	-20%	-20%	0	7%[46.1 µM]	/
COc1ccc(S(=O)(=O)c2c(Nc3c(C)cccc3C)sc(C(=O)c3ccc4c(c3)OCO4)c2N)cc1	11%	?	?	-87*	?	/
CC1=CC(C)(C)Nc2ccc(OC(=O)CN3C(=O)c4ccccc4C3=O)cc21	?	-12%	65%	-100*	?	?
O=C(NNC1=C(C(=O)C(F)(F)F)CCC1)c1ccccc1Cl	0%	/	-5%	?	8%	9%
CN(C)c1ccc(-[n+]2c(-c3ccccc3)cc(-c3ccccc3)cc2-c2ccccc2)cc1	32µM*	-20%	?	-99*	?	?
Cc1cc(C=C2C(=O)c3ccccc3C2=O)c(C)n1-c1ccccc1	1.1µM*	/	/	-23	?	6.5µM*
COc1cccc(C2C3=C(Nc4[nH]n(-c5ccccc5)c(=O)c42)c2ccccc2C3=O)c1 (stereo unspecified)	/	/	/	/	-4%	2%
SMILES	FMDV antiviral	Vaccinia mCherry	Vaccinia Venus	HCMV antiviral	Lassa entry inh	MARV entry inh
Cc1ccc(C)c(-c2cc(C(=O)Nc3cccnc3)c3ccccc3n2)c1	0%	i	-2%	-7	-6%	11µM*
CCOC(=O)c1nn(-c2ccc(Br)cc2)cc1C(=O)c1cccc2ccccc12	43%	/	/	-26	?	5.8µM*
CC(=NCc1ccco1)c1c(O)n(C2CCCCC2)c(=O)[nH]c1=O	-18%	/	/	-4	2%	18%
Cc1ccc([N+](=O)[O-])cc1-c1ccc(/C=C(\C#N)c2[nH]nc(N)c2C#N)o1	-25%	10µM*	?	?	?	?
C[n+]1ccc(/C=C/c2ccc([N+](C)(C)C)cc2)c2ccccc21	/	i	458%	/	/	/
CCOc1ccc(NC(=O)Nc2cccn(Cc3ccccc3)c2=O)cc1	?	?	?	-84*	?	-20%[46.1 µM]
CCN1CC2=C(OC(N)=C(C#N)C2c2ccccc2)/C(=C\c2ccccc2)C1 (stereo unspecified)	22µM*	/	-13%	-18	?	?
Cc1ccc(C(NC(=O)NC(C)c2ccccc2)C(Cl)(Cl)Cl)cc1F (stereo unspecified)	?	22µM*	?	-100*	?	?
CCN(CC)CCNC(=O)c1cnn(-c2nccc(-c3cc4ccccc4o3)n2)c1C	-9%	-14%	-4%	/	/	/
COCC1CCCN(Cc2ccc3c(c2)CN(C(=O)c2ccc(-c4ccc(C)o4)cc2)CCO3)C1 (stereo unspecified)	8%	-12%	-10%	/	/	/
Cc1ccc(CNC(=S)NC2CCC(C(C)(C)C)CC2)cc1 (stereo unspecified)	-4%	/	/	?	/	/
O=C(CNC(=O)c1ccccc1)OCC(=O)c1ccccc1	/	41%	-5%	/	/	/
O=C(CCC(=O)Nc1ccc(Br)cc1)N/N=C/c1ccccc1O	24%	5.6µM*	?	-66*	?	?
CCCCn1nnc(NC(=S)NC(=O)c2ccc(-c3cccc(Cl)c3Cl)o2)n1	?	?	0.11µM*	/	4%	?
COc1ccc(CC2=C(O)c3ccccc3C(=O)C2=O)cc1	-5%	?	-2%	-31	-10%[46.1 µM]	?
CC[C@]1(O)CC(O[C@@H]2CC(N(C)C)C(O)C(C)O2)c2c(cc3c(c2O)C(=O)c2c(O)ccc(O)c2C3=O)C1C(=O)OC (stereo partly specified)	-8%	1%	-2%	/	/	/
COc1ccc(Nc2nc(N)nc(CSc3nc4ccccc4s3)n2)cc1	?	?	-20%	-21	?	-9%[46.1 µM]
COc1ccccc1NC(=O)CSc1nnc(NC(=O)C2CC2)s1	-12%	46%	5%	38	-24%	7%[46.1 µM]
Cc1cc(Sc2nnc(N)s2)c2ccccc2n1	14µM*	/	/	-108*	/	/
N#Cc1nc(-c2ccccc2)oc1NCC1CCCO1 (stereo unspecified)	10%	-12%	-1%	-11	-5%	-3%
Cc1ccc(CN2C3CCCC2CC(NC(=S)NCc2ccccc2)C3)cc1 (stereo unspecified)	-7%	?	-21%	-67*	?	?
O=C(CSc1n[nH]c(-c2ccccc2Cl)n1)NCCc1ccccc1	-10%	-9%	-14%	4	-20%[46.1 µM]	/
O=C(CCc1ccccc1)N/N=C/c1cc(Br)ccc1O	-4%	13µM*	?	-76*	?	22µM*
Cc1ccc(Oc2ccc(C(=O)NCc3ccncc3)cc2)cc1	?	-28%	-7%	-83*	8.9µM*	?

Screens from PubChem BioAssay.
